A selection: hits, their analogues and other compounds. The true share with any hit is near 9.2%.
Lamin A splicing: modulators of lamin A splicing. HeLa LMNA splicing GFP/RFP minigene ratio, 48 h. Potency, µM (top dose mostly 46.1 µM), most hits filed as inhibitors. actives 0.01% (n = 200,000). AID 1487; active = well fitted inhibition curve with a large enough effect in the signal ratio, with a control signal flat, not every such curve was filed as active; inconclusive = small, poorly fitted or top-dose-only effect, or effect the other way, or a change in a side signal; the % refers to the signal ratio
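Read-out is the ratio of GFP to DsRed2 object intensity, acquired by 488 nm laser-scanning cytometry on HeLa lamin A-EGFP minigene reporter cells. Compound incubation 48 hrs at 37 °C in Opti-MEM with 2% FBS; DMSO 0.5% final.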
ALDH1A1 inh: ALDH1A1 (human) enzyme inhibition. P00352. Purified ALDH1A1, NADH fluorescence, propionaldehyde substrate. Potency, µM (titrated, usually from 75.3 µM), actives largely listed as inhibitors. actives 7.3% (n = 220,000)
Target sequence (P00352 whole entry, looked up): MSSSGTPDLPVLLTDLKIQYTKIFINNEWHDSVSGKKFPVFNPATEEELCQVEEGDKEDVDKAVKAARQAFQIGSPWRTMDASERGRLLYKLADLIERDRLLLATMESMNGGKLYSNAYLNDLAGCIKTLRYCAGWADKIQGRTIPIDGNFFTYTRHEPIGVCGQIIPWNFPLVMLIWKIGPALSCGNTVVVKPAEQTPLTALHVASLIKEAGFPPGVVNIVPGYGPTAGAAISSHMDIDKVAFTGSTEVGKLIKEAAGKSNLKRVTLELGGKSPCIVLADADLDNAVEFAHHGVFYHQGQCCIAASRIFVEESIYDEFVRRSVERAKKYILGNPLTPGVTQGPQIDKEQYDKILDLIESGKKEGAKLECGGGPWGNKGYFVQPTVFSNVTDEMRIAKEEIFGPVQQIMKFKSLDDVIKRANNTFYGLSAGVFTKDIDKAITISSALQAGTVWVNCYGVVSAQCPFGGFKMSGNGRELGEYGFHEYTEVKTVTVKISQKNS
JMJD2E inh: JMJD2E (human) inhibition; JMJD2E catalytic domain, FDH-coupled NADH fluorescence (FDH is formaldehyde dehydrogenase); B2RXH2; AID 2147; actives 1.6% (n = 230,000); Potency, µM (top dose mostly 57.1 µM), actives largely listed as inhibitors; note: nearly all actives have a fitted effect of over 50% in size
HPGD block: HPGD (human) dehydrogenase inhibition. P15428. purified HPGD, NADH fluorescence kinetic, PGE2 substrate. Potency, µM, most hits filed as inhibitors. actives 4.3% (n = 150,000)
Target sequence (P15428 whole entry, looked up): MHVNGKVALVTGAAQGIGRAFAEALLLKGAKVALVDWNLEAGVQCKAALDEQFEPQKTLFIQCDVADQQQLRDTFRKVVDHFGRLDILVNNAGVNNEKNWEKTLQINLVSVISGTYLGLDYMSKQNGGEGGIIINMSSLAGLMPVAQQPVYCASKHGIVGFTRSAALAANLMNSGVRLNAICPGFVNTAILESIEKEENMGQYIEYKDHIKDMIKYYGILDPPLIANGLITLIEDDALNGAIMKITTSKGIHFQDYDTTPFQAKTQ
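20 nM HPGD preincubated 15 min at room temperature with compound in 50 mM Tris-HCl pH 8, 0.01% Tween 20. Started with 1 mM NAD+ and 30 uM prostaglandin E2; NADH fluorescence (360/450 nm) read 5 times over 30-s intervals, last minus first.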
HTT cytoprotect: cytoprotection in Huntington HTT-Q103 PC12 cell model; PC12 HTT-Q103 induced, cytoprotection, ATP luminescence, 40 h; actives 0.14% (n = 230,000); AID 1471; Potency, µM (highest dose often 56.4 µM), most hits filed as activators; active = well fitted curve in the direction sought with a large enough effect; inconclusive = small, poorly fitted or top-dose-only effect, or another doubt; inactive = no such curve, though single readings can be large; an effect the other way counts as inactive or inconclusive; note: nearly all actives have a fitted effect of over 45% in size
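PC12 cells with ecdysone-inducible HTT exon 1 Q103-GFP, induced with 100 nM tebufenozide and co-treated with library compounds in a dose series (1536-well, 1500 cells/well). Cytoprotection read as ATP content by ATPlite luminescence.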
HttQ103 aggreg: inhibitors of mutant huntingtin aggregate formation in PC12 cells; actives 1.1% (n = 220,000); Potency, µM (top dose mostly 46.1 µM), most hits filed as inhibitors; PC12 HttQ103-GFP aggregates, Acumen cytometry, 40 h; active = well fitted curve in the direction sought with a large enough effect; inconclusive = small, poorly fitted or top-dose-only effect, or another doubt; inactive = no such curve, though single readings can be large; an effect the other way counts as inactive or inconclusive; note: nearly all actives have a fitted effect of over 60% in size
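Quantitative HTS on tebufenozide-induced (100 nM) PC12 cells stably expressing polyQ103 Huntingtin exon 1–GFP. Reduction of bright GFP aggregates, detected by laser scanning cytometry after lysis, identified actives across the titration.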
Numbers stand for hits; - = inactive; ? = inconclusive; . = no result given; ! = not confirmed by another sample; [ ] = dose if it differs, or a comment. Unless noted, calls come from the whole dose curve; as a rule, active = well fitted inhibition curve with a large enough effect (not every such curve was filed as active); inconclusive = small, poorly fitted or top-dose-only effect, or another doubt; inactive = no such curve, though single readings can be large or run the other way.

SMILES | Lamin A splicing | ALDH1A1 inh | JMJD2E inh | HPGD block | HTT cytoprotect | HttQ103 aggreg
Cc1cc(=O)[nH]c2c(N=Nc3ccc(O)cc3)c(N)nn12 | . | 18µM | ? | . | -[10 µM] | -[9.22 µM]
O=C1CCC(=O)N1c1ccccc1-c1ccccc1 | - | - | - | - | - | -
COC(=O)c1sccc1S(=O)(=O)N(CC(=O)Nc1ccccc1C)c1ccc(Cl)cc1 | - | . | . | . | . | .
C/C(=N\S(=O)(=O)c1ccc(C)cc1)NC(=S)Nc1ccc(C)cc1 | - | ? | - | . | - | -
CO[C@@H]1/C=C\CC(=O)N[C@@H](C)C(=O)OC[C@@H](OC)[C@H](C)/C=C\CC(=O)OC[C@H]1C | . | -[13.5 µM] | . | . | -[10 µM] | .
CCC(Sc1nc2ccc(N)cc2s1)C(=O)Nc1nccs1 (configuration not stated) | - | 7.94µM | - | 25.1µM | - | -
CN(C(=O)c1cnc(N2CCN(c3ncccn3)CC2)c2ccccc12)c1ccc(Cl)cc1 | ? | - | - | 22µM | - | -
O=C(OC1Cc2c(O)cc(O)cc2OC1c1cc(O)c(O)c(O)c1-c1c(C2Oc3cc(O)cc(O)c3CC2OC(=O)c2cc(O)c(O)c(O)c2)cc(O)c(O)c1O)c1cc(O)c(O)c(O)c1 (configuration not stated) | - | - | 11.2µM | 22.4µM | . | .
COc1ccc(CCNC(=O)c2ccc(CNS(=O)(=O)c3cccc(Cl)c3)cc2)cc1OC | ? | 3.5µM | - | - | -[10 µM] | -
COc1ccc(C(=O)NCC(=O)OCC(=O)c2ccc3c(c2)OCCO3)cc1 | - | 7.9µM | - | - | - | -[1.84 µM]
Cc1ccsc1/C=N/n1c(COc2ccccc2)n[nH]c1=S | ? | 20µM | - | 14.1µM | -[10 µM] | -
COc1ccc(CCNC(=O)Cn2c(=O)nc(-c3ccccc3)c3cc(Cl)ccc32)cc1OC | - | . | . | . | . | .
Cn1nc(-c2ccc(OCC(=O)Nc3ccccc3)cc2)c2ccccc2c1=O | ? | - | - | 28.2µM | - | -[9.22 µM]
O=C(COC(=O)/C=C/c1ccco1)NCc1ccc2c(c1)OCO2 | - | - | - | . | - | -
CC(=O)Nc1ccc(SCC(=O)Nc2cc(C)on2)cc1 | ? | 22.4µM | - | . | - | -
O=[n+]1c2c(n([O-])c3cc(F)c(N4CCCC4)cc31)CCCC2 | - | 20µM | ? | - | - | -
COc1ccc(-c2csc(NC(=O)CN3C(=O)CCC3=O)n2)cc1OC | - | - | - | 28µM | -[10 µM] | -
COc1cccc(-c2nn(-c3ccccc3)cc2C(=O)Nc2nccs2)c1 | ? | ? | - | ? | - | ?
Cc1nc2c(O)cccc2cc1CO | . | . | - | . | -[10 µM] | -[9.22 µM]
O=C(COc1ncnc2ccccc12)NCc1ccco1 | . | - | - | . | - | -
O=C(NCc1ccc2c(c1)OCO2)c1ccc(CSCc2ccccc2Cl)o1 | ? | ? | - | ? | -[10 µM] | -
Cc1nc2ccn(Cc3ccco3)c(=O)c2cc1C(=O)N1CCN(c2ccccc2F)CC1 | - | . | . | . | . | .
CC1CCCC(C)N1/N=C/c1ccc(N(C)C)cc1 (configuration not stated) | - | 3.98µM | - | . | -[10 µM] | -
NNc1cc(C(=O)O)ccc1Cl | - | 22µM | - | . | -[10 µM] | -[9.22 µM]
COc1ccccc1CNC(=O)c1ccc2c(=O)n(CCCN3CCCC3=O)c(=S)[nH]c2c1 | ? | 2µM | - | . | - | -
SMILES | Lamin A splicing | ALDH1A1 inh | JMJD2E inh | HPGD block | HTT cytoprotect | HttQ103 aggreg
Cc1cc(=O)[nH]c2cc3oc4ccccc4c3cc12 | . | -[13.5 µM] | . | - | -[10 µM] | .
CSc1ccccc1-n1nnnc1SCc1ccccc1 | ? | 7.08µM | - | - | -[0.074 µM] | ?
CCN(CC)S(=O)(=O)c1ccc2oc(C(=O)N3CCOCC3)c(C)c2c1 | - | - | ? | ? | - | -
CCn1c(C)c(C(C)=O)c(N2CCN(c3ccccc3)CC2)nc1=S | - | 11.2µM | ? | - | - | -
CCn1c(C)cc(/C=C2/NC(=O)N(CC(=O)Nc3cccc(C)c3)C2=O)c1C | - | - | 22.4µM | - | -[10 µM] | -
O=C(O)c1[nH]c2ccc(Br)cc2c1CCN1C(=O)c2cccc([N+](=O)[O-])c2C1=O | . | 31.6µM | - | . | -[10 µM] | -[9.22 µM]
O=C(c1ccccc1)c1ccc(-c2ccc(O)cc2)cc1 | ? | - | - | . | -[10 µM] | -[9.22 µM]
CCOc1ccc(NC(=O)c2ccccc2NS(=O)(=O)c2ccc(F)cc2)c([N+](=O)[O-])c1 | ? | - | - | - | -[10 µM] | 11.2µM
C=CCc1ccc(OC)c(OC)c1 | . | ? | . | - | - | .
CN1CCC(OC(=O)c2cccc(Cl)c2)CC1 | . | - | - | . | - | -
C=C(C)COc1ccc2c(C)c(CC(=O)OC)c(=O)oc2c1C | ? | ? | ? | ? | -[10 µM] | 11.2µM
CCc1ccc2c(O)c3c(cc2c1C(=O)OC)C(=O)c1c(O)ccc(O)c1C3=O | . | - | 2.8µM | ? | - | .
O=C(O)CC[C@@]1(c2ccccc2)NC(=O)NC1=O | . | -[13.5 µM] | . | - | -[10 µM] | .
CC1(C)CC(=O)C(C(C2=C(O)CC(C)(C)CC2=O)c2ccco2)C(=O)C1 (configuration not stated) | - | ? | - | 10µM | - | -
COC(=O)c1cn(C(=O)c2ccco2)c2ccccc12 | - | - | - | - | - | -
CCNc1ncc2nc(-c3cc(F)cc(F)c3)c(=O)n(CCc3ccccc3)c2n1 | ? | ? | . | . | - | .
CCCc1nn2c(=O)cc(COC(=O)c3ccc4c(c3)OCO4)nc2s1 | - | . | . | . | . | .
O=C(c1cccc(C(F)(F)F)c1)c1c[nH]c(C(=O)NCCCN2CCOCC2)c1 | - | - | - | . | -[10 µM] | -
CNC(=O)c1ccc(OC2CSC2)cc1 | - | - | - | - | - | -
CCOC(=O)c1ccc(Nc2c(OCC)c(=O)c2=O)cc1 | . | . | - | . | -[10 µM] | -[9.22 µM]
CCCC[C@@H](C=O)NC(=O)[C@H](CC(C)C)NC(=O)[C@H](CC(C)C)NC(C)=O | . | - | . | - | . | .
O=c1c2c(nc3n1CCCCC3)-c1ccccc1CC21CCCC1 | ? | 0.63µM | - | - | -[10 µM] | ?
O=C(O)CCC(=O)N1CCCC1C(=O)O (configuration not stated) | ? | - | - | - | . | .
COc1ccc(C(=S)N2CCOCC2)cc1OS(=O)(=O)c1ccccc1[N+](=O)[O-] | - | 11µM | - | 32µM | -[10 µM] | -
CCOC(=O)c1c(-c2ccccc2)csc1NC(=O)CSc1nnnn1C | ? | - | - | 32µM | - | ?
CC1(C)CC(=O)C(N=Nc2ccc3ncsc3c2)=C(O)C1 | - | 4.5µM | - | - | - | -
CC(C)(C)C1CCC2(CC1)C(C#N)=C(SCC(=O)NC1CCCCC1)NC(=O)C2C#N (configuration not stated) | ? | ? | - | - | -[0.074 µM] | 11.2µM
Cc1cc(C)cc(NC(=O)CCS(=O)(=O)c2ccc3c(c2)oc(=O)n3C)c1 | - | . | . | . | . | .
CCCc1nn2c(=O)cc(COC(=O)c3ccc(NC(=O)CCc4ccccc4)cc3)nc2s1 | - | . | . | . | . | .
CN(C)[C@H]1C(=O)C(C(=O)NCN2CCCC2)=C(O)[C@]2(O)C(=O)C3=C(O)c4c(O)cccc4[C@](C)(O)[C@H]3C[C@H]12 | ? | -[13.5 µM] | . | - | -[10 µM] | -

High-throughput results deposited in PubChem by National Center for Advancing Translational Sciences (NCATS).
